This note sets out measurements from the OligoGym collection.
Note: reference of the scale not given here.

The first test deals with ADORA2B. The experiment in a line: pooled miR-30 sensor sort-seq; sequence = guide strand. Conditions: shRNA.
TTTTGTGAAAAGTGTAGCGGAA came in with a sensor-assay potency score (higher = more potent) of 0.0237.

TAGAAGTCAGTGCAGAAGCCCA: the sensor-assay potency score (higher = more potent) was -0.856.

TAGCGGAAGTCTCGGTTCCGGT displayed a sensor-assay potency score (higher = more potent) of -1.62.

In the case of TTTCACAATGAAAACCAGCCGT, the sensor-assay potency score (higher = more potent) is -0.477.

With TAATCCACACAGTAAAAGCAGC, the sensor-assay potency score (higher = more potent) was -1.13.

On to TTGACAACTGAATTGGCATGTG, for which the sensor-assay potency score (higher = more potent) is -0.143.

For the sequence TTTGTCAATCCTTGGAGCCTAC, the sensor-assay potency score (higher = more potent) was -0.74.

Sequence TTAAAAACAAAAGAGTCTGTTA yielded a sensor-assay potency score (higher = more potent) of -0.121.

For the sequence TATATTTGTCAATCCTTGGAGC, the sensor-assay potency score (higher = more potent) is -0.159.

AAACTTTTATACCTGAGCGGGA returned a sensor-assay potency score (higher = more potent) of -0.968.

The sequence AAGTGTAGCGGAAGTCTCGGTT had a sensor-assay potency score (higher = more potent) of -0.00274.

As for TTCACAATGAAAACCAGCCGTG, the sensor-assay potency score (higher = more potent) was -0.942.

As to ATTTTGTGAAAAGTGTAGCGGA, the sensor-assay potency score (higher = more potent) was -0.0457.

The next test concerns the target ADRA1D. Described as above. Conditions: shRNA.
Take AAGAAGAAAGGGAACCAGCAGA: the sensor-assay potency score (higher = more potent) is -0.303.

As for TTCTTCTCACGGGAGAACTTGA, the sensor-assay potency score (higher = more potent) was -1.13.

TTGCGCTCGGTCATGATGGCTG: the sensor-assay potency score (higher = more potent) was -0.179.

With ATGCGCAGCACCACCTCGGAGG, the sensor-assay potency score (higher = more potent) is -1.52.

In the case of TACATGACCACGATGACCGCCA, the sensor-assay potency score (higher = more potent) was determined as 0.517.

With TTGGCGCGCAGCTGGGTCGTGG, the sensor-assay potency score (higher = more potent) was -1.53.

In turn, TTCAGCTGCGGGAACAAGGAGC registered a sensor-assay potency score (higher = more potent) of -0.905.

As to TAGATGAGCGGGTTCACGCAGC, the sensor-assay potency score (higher = more potent) is -0.546.

Regarding TTGGTGACGGTCTGCAGGTGGC, the sensor-assay potency score (higher = more potent) was -1.18.

Consider TACCGCAGAAGCGCTCGTCAGG, for which the sensor-assay potency score (higher = more potent) was -1.24.

Sequence TACGGTGGCGCTCAGCAGCAGG gave a sensor-assay potency score (higher = more potent) of -1.13.

TAGTTGGTGACGGTCTGCAGGT: the sensor-assay potency score (higher = more potent) is -0.977.

Sequence TGAGAGGATGACAAGCAGGTTA had a sensor-assay potency score (higher = more potent) of -0.372.

Take TGCTGTAGTCGGCCAATTCGTA: the sensor-assay potency score (higher = more potent) is -0.975.

For the sequence TAGAAGGAGCACACGGAGGAGA, the sensor-assay potency score (higher = more potent) is -0.379.

As to TTGGCCGCTTTCTTCTCACGGG, the sensor-assay potency score (higher = more potent) was -0.602.

The sequence TTCACGATGAAATAGTTGGTGA came in with a sensor-assay potency score (higher = more potent) of -0.48.

TGACAAGCAGGTTACCTGCCAC gave a sensor-assay potency score (higher = more potent) of -0.511.

In turn, ATAGTTGGTGACGGTCTGCAGG returned a sensor-assay potency score (higher = more potent) of -1.13.

For TAGGGACACAGCCTCCACCTCT, the sensor-assay potency score (higher = more potent) is -1.05.

In turn, TACCGGTCCACGGAGATGGTGC gave a sensor-assay potency score (higher = more potent) of -1.15.

In the case of TAGTCGGCCAATTCGTAGGCCT, the sensor-assay potency score (higher = more potent) is -0.797.

The target of another test is ADRA2B. The description is as above. The settings on record: shRNA.
In turn, TAACTTGAAATAGTGATTCTGT returned a sensor-assay potency score (higher = more potent) of 0.986.

As for ATAACAGGGTTCAGTGAGCTGT, the sensor-assay potency score (higher = more potent) is -0.793.

On to TGTCCGTTGACCTCTCTGGCAG, for which the sensor-assay potency score (higher = more potent) is -0.964.

Consider TAGCGTAATAACTCAGACCTTT, for which the sensor-assay potency score (higher = more potent) is 0.245.

TACACCTCGCACCACGTGCGCC: the sensor-assay potency score (higher = more potent) is -1.33.
